Several values for one entry are separate records, joined by “and”; a condition that tells them apart may be missing. Equal values may be shown once. The whole screen tested about 5,500 compounds, of which about 2,000 (36%) were called active. About 18% were inconclusive and are not listed. Rule as the data show it: active = normalized growth mostly below about 0.91 (no sharp cut-off); inconclusive = no clear call, values can overlap the other calls; inactive = mostly above about 0.92. Some of the results follow.
Assay: chemical genetic growth profiling, strain panel (AID 1159580);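 also: tested at 20 µM; growth read once vehicle control cultures reached saturation at 30 °C; 1 = growth at the plate median or of vehicle wells; lower values mean less growth of the strain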
Conditions: S. cerevisiae deletion strains, growth OD

Measured: normalized growth

CCC(C)C(=O)O[C@H]1[C@H](O)C2C(CN3CC(C)CCC3[C@@]2(C)O)C2C[C@]34O[C@]5(O)C(OC(=O)C(C)(O)CC)CC[C@@]3(C)C5C(OC(C)=O)[C@@H](OC(C)=O)C4[C@@]21O (stereo partly specified)
inactive: locus YAL013W, strain DEP1, hits give low values 1.01 | locus YAL021C, strain ccr4, hits give low values 1.01 | locus YAL026C, strain drs2, hits give low values 1.02 | locus YAL030W, strain snc1, hits give low values 1.01 | locus YBL061C, strain skt5, hits give low values 1.01 | locus YBR009C, strain hhf1, hits give low values 1.02 | locus YBR021W, strain FUR4, hits give low values 1.01 | locus YBR023C, strain chs3, hits give low values 1.03 | locus YBR171W, strain sec66, hits give low values 1.03 | locus YBR229C, strain ROT2, hits give low values 0.999 | locus YBR231C, strain swc5, hits give low values 1.01 | locus YBR279W, strain paf1, hits give low values 1.02 | locus YCL011C, strain gbp2, hits give low values 1.02 | locus YCL016C, strain dcc1, hits give low values 1.03 | locus YCL029C, strain bik1, hits give low values 0.988 | locus YCL069W, strain vba3, hits give low values 1.02 | locus YCR088W, strain abp1, hits give low values 1.02 | locus YDL005C, strain med2, hits give low values 1.03 | locus YDL035C, strain GPR1, hits give low values 1.02 | locus YDL040C, strain nat1, hits give low values 1.02 | locus YDL074C, strain BRE1, hits give low values 1.02 | locus YDL101C, strain DUN1, hits give low values 1.02 | locus YDL134C, strain PPH21, hits give low values 1.01 | locus YDL185W, strain tfp1, hits give low values 0.995 | locus YDL192W, strain arf1, hits give low values 0.99 | locus YDR001C, strain nth1, hits give low values 1.01 | locus YDR069C, strain doa4, hits give low values 1.02 | locus YDR101C, strain arx1, hits give low values 0.991 | locus YDR137W, strain rgp1, hits give low values 1.04 | locus YDR150W, strain NUM1, hits give low values 1.02 | locus YDR159W, strain sac3, hits give low values 1.04 | locus YDR162C, strain NBP2, hits give low values 1.02 | locus YDR195W, strain ref2 1.01 | locus YDR297W, strain sur2, hits give low values 1.01 | locus YDR318W, strain mcm21, hits give low values 0.984 | locus YDR334W, strain swr1, hits give low values 1.02 | locus YDR335W, strain msn5, hits give low values 1.05 | locus YDR388W, hits give low values 0.989 | locus YDR392W, strain spt3, hits give low values 1.04 | locus YDR502C, strain sam2, hits give low values 0.989 | locus YEL003W, strain gim4, hits give low values 1.02 | locus YEL037C, strain rad23, hits give low values 1.03 | locus YEL061C, strain CIN8 (second series), hits give low values 1.02 | locus YEL061C, strain CIN8, hits give low values 1.01 | locus YER015W, strain faa2, hits give low values 1.02 | locus YER016W, strain bim1, hits give low values 1.03 | locus YER110C, hits give low values 0.982 | locus YER111C, strain swi4, hits give low values 1.02 | locus YER155C, strain BEM2 (second series), hits give low values 1.03 | locus YER155C, strain BEM2, hits give low values 1 | locus YER167W, strain BCK2, hits give low values 1.02 | locus YFR010W, strain ubp6, hits give low values 1.01 | locus YGL078C, strain dbp3, hits give low values 0.986 | locus YGL086W, strain mad1, hits give low values 1 | locus YGL167C, strain pmr1, hits give low values 1.01 | locus YGL173C, strain kem1, hits give low values 1.03 | locus YGL227W, strain vid30, hits give low values 1.03 | locus YGL240W, strain doc1, hits give low values 1.01 | locus YGL248W, strain PDE1, hits give low values 1.01 | locus YGL253W, strain hxk2, hits give low values 1.04 | locus YGR078C, strain PAC10, hits give low values 1.02 | locus YGR135W, strain pre9, hits give low values 0.983 | locus YGR229C, strain SMI1, hits give low values 1 | locus YGR252W, strain gcn5, hits give low values 0.965 | locus YHR013C, strain ard1, hits give low values 1.05 | locus YHR027C, strain rpn1, hits give low values 1.03 | locus YHR030C, strain SLT2, hits give low values 1.01 and 1.05 | locus YHR079C, strain IRE1 (second series), hits give low values 0.993 | locus YHR079C, strain IRE1, hits give low values 1.01 | locus YHR094C, strain hxt1, hits give low values 0.99 | locus YHR129C, strain ARP1, hits give low values 1.01 | locus YHR142W, strain chs7, hits give low values 1.04 | locus YHR200W, strain rpn10, hits give low values 1 | locus YIL066C, strain RNR3, hits give low values 1.01 | locus YIL073C, strain SPO22, hits give low values 1.02 | locus YIL125W, strain kgd1, hits give low values 0.995 | locus YIR030C, strain dcg1, hits give low values 0.993 | locus YJL092W, strain hpr5, hits give low values 1.02 | locus YJL095W, strain BCK1 (second series), hits give low values 1.03 | locus YJL095W, strain BCK1, hits give low values 1.01 and 0.996 | locus YJL115W, strain asf1, hits give low values 1.03 | locus YJL129C, strain trk1, hits give low values 1.04 | locus YJL134W, strain LCB3, hits give low values 1.01 | locus YJL154C, strain vps35, hits give low values 1.02 | locus YJL164C, strain tpk1, hits give low values 1.01 | locus YJL166W, strain qcr8, hits give low values 1.01 | locus YJL168C, strain set2, hits give low values 0.996 | locus YJL187C, strain SWE1 (second series), hits give low values 1.01 | locus YJR043C, strain POL32, hits give low values 0.995 | locus YJR066W, strain TOR1, hits give low values 0.976 | locus YJR075W, strain HOC1, hits give low values 1
